# An excerpt weighted towards active compounds, which were near 9.3% of everything screened.
# Vaccinia Venus = qHTS for Stage-Specific Inhibitors of Vaccinia Orthopoxvirus: Venus Reporter Primary qHTS; hit rate 0.46% among 330,000; Vaccinia virus Venus reporter expression, fluorescence; Potency, µM (titrated, usually from 36.5 µM), inactives show at the highest dose activity change, negative = inhibition, usual class: inhibitors; calls by dose curve; tested in A549 cells; note: potency is the fitted concentration of half-maximal effect; nearly all actives have a fitted effect of over 30% in size
# Vaccinia mCherry = qHTS for Stage-Specific Inhibitors of Vaccinia Orthopoxvirus: mCherry Reporter Primary qHTS. Vaccinia virus mCherry reporter infection, fluorescence. Potency, µM (titrated, usually from 36.5 µM), without a hit: at the top dose activity change, negative = inhibition, most hits filed as inhibitors. hit rate 0.63% among 310,000. AID 720579, 2013; calls by dose curve; tested in A549 cells; note: potency is the fitted concentration of half-maximal effect; nearly all actives have a fitted effect of over 35% in size
# Sm TGR inh = qHTS Assay for the Inhibitors of Schistosoma Mansoni Peroxiredoxins. Schistosoma mansoni thioredoxin glutathione reductase (TGR), Q962Y6. purified TGR, DTNB reduction, TNB absorbance 405 nm. Potency, µM (doses to about 114 µM), for inactives: at the top dose activity change, negative = inhibition, usual class: inhibitors. hit rate 3% among 360,000. AID 485364, 2010; note: potency is the fitted concentration of half-maximal effect; nearly all actives have a fitted effect of over 60% in size
#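 Kinetic colorimetric format: TGR-catalysed, NADPH-driven DTNB reduction monitored via TNB absorbance. Enzyme dispensed at 20 nM; compound exposure 15 min at room temperature before reaction start.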
# FMDV inh = High Throughput Screening for Foot and Mouth Disease Virus Antivirals. FMDV antiviral cell-based qHTS. Potency, µM (series often up to 57.9 µM), for the others: top-dose activity change, negative = inhibition, hits mostly inhibitors. hit rate 1.2% among 410,000. AID 1159524, 2015; calls by dose curve; tested in HEK293T cells; note: read-out not given here; potency is the fitted concentration of half-maximal effect; nearly all actives have a fitted effect of over 45% in size
# HCMV antiviral = qHTS Assay for inhibitors of the human cytomegalovirus (HCMV) | activity change, negative = inhibition, % at 57.5 µM | hit rate 4.5% among 410,000 | AID 1259415, 2018 | HFF cells, HCMV-luciferase reporter, 72 h; stronger effect = lower value; in the data active = activity change below about -60%; inconclusive = no clear call, values can overlap the other calls; inactive = above about -39%
#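 Luciferase read-out from HCMV-luciferase-infected HFFs (MOI 1 PFU/cell) 72 h post infection at 37C; compounds added after 16 h cell attachment; activity normalized between buffer-only basal and Salinomycin (10uM) inhibitor controls.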
# HCV inh = qHTS Assay for Inhibitors of Hepatitis C Virus (HCV); Huh7.5.1 HCVcc-Cre infection, luciferase reporter, 44 h; Potency, µM (top dose mostly 41.8 µM), for the others: at the top dose activity change, negative = inhibition, hits mostly inhibitors; hit rate 3.4% among 340,000; AID 651820, 2012; note: potency is the fitted concentration of half-maximal effect
#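 1,000 cells/well; 4 h culture; + compound; + HCVcc-Cre (~0.5 moi); 44 h; luciferase substrate, RT 15 min; read 15 sec.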
# Starred values were filed as active, the others as inactive; i = inactive; ? = inconclusive; nt = not tested or not shown; [ ] = remark or other dose. Unless noted, calls come from the whole dose curve; as a rule, active = well fitted curve in the direction sought with a large enough effect; inconclusive = small, poorly fitted or top-dose-only effect, or another doubt; inactive = no such curve, though single readings can be large; an effect the other way counts as inactive or inconclusive. % is set by controls: 0 for no effect and ±100 for the full control effect.
SMILES,Vaccinia Venus,Vaccinia mCherry,Sm TGR inh,FMDV inh,HCMV antiviral,HCV inh
COc1cccc(NC(=O)N2CCc3ccccc3C2)c1,-20%,-14%,3%,11%,160,10%
COCCNC(=S)N1CCN(S(=O)(=O)c2ccc(Cl)s2)CC1,nt,nt,-5%,-14%,18,10%
CCC(=O)N1c2nc(-c3ccco3)nn2C2(CCCCC2)[C@@H]2CCCC[C@@H]21,-14%,-3%,40µM*,0%,-4,nt
CC(C)COc1ccc(C(=O)Nc2scc(-c3ccc(Cl)cc3Cl)c2C(N)=O)cc1,3%,-10%,6%,?,?,13µM*
CCCn1c(N)c(N(CCOC)C(=O)c2cc(Cl)nc3ccccc23)c(=O)[nH]c1=O,-7%,-18%,-1%,2%,-29,21%
CCc1ccc2[nH]c(=O)c(CN(Cc3ccccc3OC)C(=O)Nc3ccccc3OC)cc2c1,nt,nt,-3%,-28%,-24,7.9µM*
Clc1ccc(CN2C3=NCCN3c3ccccc32)cc1Cl,nt,nt,4%,?,-16,10µM*
CC(=O)Nc1ccc(S(=O)(=O)N(CC(=O)O)Cc2ccccc2)cc1,-8%,53%[1.46 µM],7%,-22%,-39,8%
Cn1c(SCC(=O)c2cc3ccccc3o2)nnc1-c1ccccc1,-7%,-11%,?,17%,-60*,?
COCCn1c(=O)[nH]c2cc(C(=O)NCCc3ccc(OC)c(OC)c3)ccc2c1=O,nt,nt,4%,3%,-34,-21%
CCOc1ccc2nc(N3CCCC(C(=O)NCCCN4C(C)CCCC4C)C3)sc2c1 (stereo unspecified),-26%,i,-8%,35%,50,2.5µM*
CC1CCN(C(=O)c2[nH]cnc2C(=O)N(C)Cc2ccccc2)CC1,-4%,-11%,-17%,1%,-62*,-8%
C[C@@H]1CN([C@H](C)CO)C(=O)c2cc(NC(=O)Nc3ccc(C(F)(F)F)cc3)ccc2O[C@H]1CN(C)S(=O)(=O)c1ccc(Cl)cc1,-26%,-9%,nt,-21%,-76*,?
COC(CC(=O)NNC(=S)Nc1ccc(Cl)cc1)OC,-20%,i,6%,11%,4,14%
O=C(N/N=C/c1ccccc1)c1n[nH]c2c1CCCC2,?,?,7%,-28%,9,?
O=C(NC1CCCCC1)C(CCc1ccccc1)N1CCOCC1 (stereo unspecified),-4%,17%,nt,-10%,1,nt
CCN(CC)CCNC1=NCCn2c1cc1cc(OC)ccc12,nt,nt,-4%,-6%,70,6.3µM*
C#CCOCCOCCOCCNc1nc(N2CCN(C(=O)CCCCCCCCCCNC(=O)Cn3cc(CCCCCN)nn3)CC2)nc(N2CCN(C(=O)CCCCCCCCCCNC(=O)[C@H](CO)n3cc(CCCCCN)nn3)CC2)n1,?,i,40µM*,-20%,nt,32µM*
COC(=O)C1(Cc2cc(-c3ccc([N+](=O)[O-])cc3)no2)CCN(C(=O)OC(C)(C)C)CC1,-16%,i,20µM*,0%,-20,?
Cc1cc(N)nc(=O)n1C1CC(O)C(CO)O1 (stereo unspecified),-1%,-5%,nt,-14%,-17,13%
C=CCSc1ncc(C(=O)OCC)c(N)n1,-26%,-15%,5%,47%,11,17%
CN(C(=O)COC(=O)c1cc(-c2ccc(Cl)s2)nc2ccccc12)C1CCS(=O)(=O)C1 (stereo unspecified),nt,nt,-3%,-7%,-28,10µM*
CC(=O)c1ccc2c(c1)N(Cc1ccccc1Cl)C(=O)C(C)S2 (stereo unspecified),-5%,33%,nt,-1%,-98*,nt
